The test deals with furin, P09958. Description: furin cleavage Z-score vs untreated control; higher = more cleavage, active = 3.5 or more, inactive = 1 or less, 8 variable residues between constant flanks. How it is done:
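Multiplexed peptide-cDNA fusion cleavage assay. 8-mer variable peptides flanked by constant Cys-Ala (N-term) and Ala-Gly-Asn-Ala-Ser-Ala-Ser-Ala (C-term) and conjugated to a cDNA oligonucleotide were bead-immobilised via the N-terminus. They were treated with purified furin at a 1:10 enzyme:substrate ratio in 50 mM HEPES pH 7.5, 1 mM CaCl2, 100 mM NaCl for 7.5, 15 or 30 min. Released cDNA was counted by next-generation sequencing, and log counts versus no-furin controls were lowess-adjusted and converted to robust Z-scores.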

Consider 44 sequences from the supplement of paper PMC3545927.

Some of the results follow. No count for the full screen is at hand.

Chain of furin, P09958 (P09958 whole entry, the tested form may be a part): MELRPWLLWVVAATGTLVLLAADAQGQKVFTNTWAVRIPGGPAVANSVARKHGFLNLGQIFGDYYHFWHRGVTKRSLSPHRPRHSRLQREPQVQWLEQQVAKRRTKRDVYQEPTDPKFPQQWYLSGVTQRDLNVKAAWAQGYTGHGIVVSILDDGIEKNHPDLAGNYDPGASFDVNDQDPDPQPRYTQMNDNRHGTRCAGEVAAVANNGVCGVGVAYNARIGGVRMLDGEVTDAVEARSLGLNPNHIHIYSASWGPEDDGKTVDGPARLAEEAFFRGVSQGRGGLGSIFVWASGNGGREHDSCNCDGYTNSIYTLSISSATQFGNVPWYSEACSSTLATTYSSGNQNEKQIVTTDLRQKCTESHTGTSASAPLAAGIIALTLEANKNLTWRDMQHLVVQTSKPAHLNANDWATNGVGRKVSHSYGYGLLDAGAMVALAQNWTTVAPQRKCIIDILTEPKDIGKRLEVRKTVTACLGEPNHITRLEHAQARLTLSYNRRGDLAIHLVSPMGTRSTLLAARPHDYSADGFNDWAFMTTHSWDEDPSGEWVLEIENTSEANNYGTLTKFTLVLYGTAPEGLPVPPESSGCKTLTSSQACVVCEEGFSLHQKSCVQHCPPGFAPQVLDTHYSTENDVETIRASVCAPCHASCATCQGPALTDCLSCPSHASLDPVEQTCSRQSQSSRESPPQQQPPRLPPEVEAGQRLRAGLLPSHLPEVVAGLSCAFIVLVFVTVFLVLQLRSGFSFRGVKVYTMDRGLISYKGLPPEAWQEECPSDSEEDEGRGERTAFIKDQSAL

For CAVVCCSMSWAGNASASA [HC2088], the “furin cleavage Z-score” value by setting is: (7.5 min) -0.556 (inactive); (15 min) 1.09; (30 min) 0.406 (inactive).

Turning to CARCHARKAVAGNASASA [HC1425], the “furin cleavage Z-score” value is, setting by setting: (7.5 min) 0.121 (inactive); (15 min) 0.298 (inactive); (30 min) -0.417 (inactive).

Consider CACTPCSGSWAGNASASA [HC1840], for which the “furin cleavage Z-score” value is, setting by setting: (7.5 min) -0.759 (inactive); (15 min) -0.736 (inactive); (30 min) -0.368 (inactive).

With CAYPWPLYGNAGNASASA [HC201], the “furin cleavage Z-score” value is -0.792 (inactive) (7.5 min), 1.01 (15 min) and -0.667 (inactive) (30 min).

Regarding CAYGSRHIRLAGNASASA [FS-1107], the “furin cleavage Z-score” value by setting is: (7.5 min) 0.267 (inactive); (15 min) 1.21; (30 min) 2.07.

Turning to CAPALRSARSAGNASASA [FS-66], the “furin cleavage Z-score” value was 0.638 (inactive) (7.5 min), 1.37 (15 min) and 1.27 (30 min).

In the case of CALNARYSRSAGNASASA [FS-52], the “furin cleavage Z-score” value is 8.29 (active) (7.5 min), 10.6 (active) (15 min) and 9.13 (active) (30 min).

With CASKSRSARSAGNASASA [FS-500], the “furin cleavage Z-score” value (7.5 min) is 10.3 (active), the “furin cleavage Z-score” value (15 min) is 8.51 (active) and the “furin cleavage Z-score” value (30 min) is 6.45 (active).

With CASKSRVSRLAGNASASA [FS-1488], the “furin cleavage Z-score” value was 3.43 (7.5 min), 1.78 (15 min) and 3.65 (active) (30 min).

In the case of CARLWRKSRSAGNASASA [FS-189], the “furin cleavage Z-score” value runs as follows: (7.5 min) 9.72 (active); (15 min) 8.99 (active); (30 min) 8.13 (active).

With CASAHRQPRLAGNASASA [FS-144], the “furin cleavage Z-score” value is 0.7 (inactive) (7.5 min), 0.218 (inactive) (15 min) and 0.636 (inactive) (30 min).

CASVASSSASAGNASASA [HC1259]: the “furin cleavage Z-score” value is, setting by setting: (7.5 min) -0.54 (inactive); (15 min) 0.0424 (inactive); (30 min) -0.501 (inactive).

Consider CAMEECSEHLAGNASASA [HC1732], for which the “furin cleavage Z-score” value (7.5 min) was 0.304 (inactive), the “furin cleavage Z-score” value (15 min) is -1.16 (inactive) and the “furin cleavage Z-score” value (30 min) was 0.588 (inactive).

Regarding CAAVPCHRPSAGNASASA [HC2303], the “furin cleavage Z-score” value reads like this: (7.5 min) 0.31 (inactive); (15 min) -0.11 (inactive); (30 min) 0.292 (inactive).

As for CALGKVIDTLAGNASASA [HC220], the “furin cleavage Z-score” value is, setting by setting: (7.5 min) -0.0125 (inactive); (15 min) 0.316 (inactive); (30 min) -0.584 (inactive).

As for CATTKCSGSWAGNASASA [HC1874], the “furin cleavage Z-score” value runs as follows: (7.5 min) -0.691 (inactive); (15 min) -0.337 (inactive); (30 min) -0.205 (inactive).

Take CANKSRSSRSAGNASASA [FS-180]: the “furin cleavage Z-score” value (7.5 min) was 8.13 (active), the “furin cleavage Z-score” value (15 min) is 8.25 (active) and the “furin cleavage Z-score” value (30 min) is 6.67 (active).

In the case of CANKSRESRPAGNASASA [FS-1469], the “furin cleavage Z-score” value was -0.557 (inactive) (7.5 min), -0.538 (inactive) (15 min) and -0.178 (inactive) (30 min).

As for CASGSRSSRSAGNASASA [FS-1409], the “furin cleavage Z-score” value was 0.457 (inactive) (7.5 min), 1.76 (15 min) and 2.85 (30 min).

In the case of CATLSRSSRSAGNASASA [FS-1292], the “furin cleavage Z-score” value is, setting by setting: (7.5 min) 6.97 (active); (15 min) 8.07 (active); (30 min) 7.37 (active).

With CASKSRSSRSAGNASASA [FS-501], the “furin cleavage Z-score” value (7.5 min) is 8.19 (active), the “furin cleavage Z-score” value (15 min) was 9.38 (active) and the “furin cleavage Z-score” value (30 min) was 7.93 (active).

In the case of CAPRTCRNMWAGNASASA [HC1185], the “furin cleavage Z-score” value is -0.106 (inactive) (7.5 min), 1.74 (15 min) and 0.874 (inactive) (30 min).

CAMEEDSQHLAGNASASA [HC12]: the “furin cleavage Z-score” value reads like this: (7.5 min) 1.39; (15 min) -0.675 (inactive); (30 min) -1.53 (inactive).

For CADLLVGSATAGNASASA [HC292], the “furin cleavage Z-score” value runs as follows: (7.5 min) -0.794 (inactive); (15 min) -0.376 (inactive); (30 min) -2.04 (inactive).

For the sequence CAEVPCHRISAGNASASA [HC2384], the “furin cleavage Z-score” value runs as follows: (7.5 min) -0.484 (inactive); (15 min) 0.399 (inactive); (30 min) 0.761 (inactive).

Turning to CASLGRAKRAAGNASASA [FS-1569], the “furin cleavage Z-score” value is 5.19 (active) (7.5 min), 5.19 (active) (15 min) and 3.67 (active) (30 min).

For CAKHQRAKRAAGNASASA [FS-1130], the “furin cleavage Z-score” value (7.5 min) was 5.65 (active), the “furin cleavage Z-score” value (15 min) was 4.42 (active) and the “furin cleavage Z-score” value (30 min) is 4.22 (active).

In the case of CARDQRSVLAAGNASASA [FS-2206], the “furin cleavage Z-score” value is, setting by setting: (7.5 min) -0.0379 (inactive); (15 min) -0.365 (inactive); (30 min) 2.37.

In the case of CASWGRVWRAAGNASASA [FS-1420], the “furin cleavage Z-score” value reads like this: (7.5 min) 0.424 (inactive); (15 min) -1.01 (inactive); (30 min) 0.706 (inactive).

Regarding CASLLSPRPIAGNASASA [HC736], the “furin cleavage Z-score” value by setting is: (7.5 min) 0.821 (inactive); (15 min) -0.642 (inactive); (30 min) -0.193 (inactive).

As to CAAVRTKLKLAGNASASA [HC1635], the “furin cleavage Z-score” value (7.5 min) is -0.516 (inactive), the “furin cleavage Z-score” value (15 min) was 0.293 (inactive) and the “furin cleavage Z-score” value (30 min) came to 1.05.

As for CARRKRNVNTAGNASASA [FS-2068], the “furin cleavage Z-score” value reads like this: (7.5 min) 9.71 (active); (15 min) 10.9 (active); (30 min) 8.02 (active).

On to CARKKRIFNLAGNASASA [FS-2693], for which the “furin cleavage Z-score” value is 0.592 (inactive) (7.5 min), 0.839 (inactive) (15 min) and 0.689 (inactive) (30 min).

Turning to CARKKRNVNFAGNASASA [FS-3158], the “furin cleavage Z-score” value reads like this: (7.5 min) 10.3 (active); (15 min) 10.5 (active); (30 min) 8.52 (active).

Consider CARRKKQVGTAGNASASA [FS-2450], for which the “furin cleavage Z-score” value runs as follows: (7.5 min) -0.127 (inactive); (15 min) 1.03; (30 min) 0.188 (inactive).

Turning to CARRKRKNKTAGNASASA [FS-1968], the “furin cleavage Z-score” value (7.5 min) is 0.116 (inactive), the “furin cleavage Z-score” value (15 min) was -2.04 (inactive) and the “furin cleavage Z-score” value (30 min) is -0.0117 (inactive).

On to CAMEECSQYLAGNASASA [HC1749], for which the “furin cleavage Z-score” value (7.5 min) was 0.871 (inactive), the “furin cleavage Z-score” value (15 min) stood at 2.54 and the “furin cleavage Z-score” value (30 min) was 0.195 (inactive).

As to CAPVVVGTTDAGNASASA [HC417], the “furin cleavage Z-score” value is, setting by setting: (7.5 min) -0.513 (inactive); (15 min) 0.318 (inactive); (30 min) -0.373 (inactive).

Turning to CAEVVTSVWVAGNASASA [HC2210], the “furin cleavage Z-score” value was -1.35 (inactive) (7.5 min), -0.635 (inactive) (15 min) and 0.276 (inactive) (30 min).

As for CARPRRDAAEAGNASASA [FS-2741], the “furin cleavage Z-score” value is 8.33 (active) (7.5 min), 11 (active) (15 min) and 8.31 (active) (30 min).

With CARPRRLLQAAGNASASA [FS-2165], the “furin cleavage Z-score” value is -1.03 (inactive) (7.5 min), -0.941 (inactive) (15 min) and -0.713 (inactive) (30 min).

In the case of CARPRRDSAGAGNASASA [FS-2500], the “furin cleavage Z-score” value reads like this: (7.5 min) 0.906 (inactive); (15 min) -0.366 (inactive); (30 min) 0.714 (inactive).

As for CARPRRDCVAAGNASASA [FS-2440], the “furin cleavage Z-score” value (7.5 min) is 5.46 (active), the “furin cleavage Z-score” value (15 min) is 5.89 (active) and the “furin cleavage Z-score” value (30 min) was 6.25 (active).

As to CARPRRDAEPAGNASASA [FS-1762], the “furin cleavage Z-score” value is 10.8 (active) (7.5 min), 12.9 (active) (15 min) and 9.93 (active) (30 min).
